Laboratory results as given in PubChem BioAssay AID1240 (Sanford-Burnham Center for Chemical Genomics, 2008).
The whole screen tested about 50,000 compounds, of which about 800 (1.6%) showed an effect of 50% or more. The list comes from a sample in which strong results are over-represented; it also holds similar structures and randomly drawn compounds.

molecular target: Bcl-2-like protein 10 (Homo sapiens) (UniProt Q9HD36); assay: TR3 peptide-Bcl-B binding displacers, biochemical primary FP assay, phenotype converters (AID 1240); settings: GST-Bcl-B / FITC-TR3 peptide fluorescence polarization; stronger effect = higher value; compound at 3.75 mg/L;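 further: 0% = Bcl-B with tracer peptide and DMSO and 100% = tracer peptide lacking Bcl-B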
Sequence (Q9HD36 whole entry, looked up): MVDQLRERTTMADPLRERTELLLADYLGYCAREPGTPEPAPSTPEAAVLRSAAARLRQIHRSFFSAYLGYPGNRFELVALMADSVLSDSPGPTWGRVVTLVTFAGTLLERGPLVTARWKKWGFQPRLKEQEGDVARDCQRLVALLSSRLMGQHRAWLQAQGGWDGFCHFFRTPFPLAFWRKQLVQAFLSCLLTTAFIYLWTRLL

SMILES	displacement [%]
CCc1ccccc1NC(=O)C(F)(Cl)C(F)(F)F (stereo not drawn)	-3.1
CCOC(=O)c1c(-c2ccccc2)csc1NC(=O)c1ccc(C)cc1	-5.7
COC(=O)c1cccc(-n2c(C)cc(/C=C3\SC(NC(C)=O)=NC3=O)c2C)c1	1.1
O=C1/C(=C/c2ccc(-c3ccccc3[N+](=O)[O-])o2)SC(=S)N1c1cccc(Cl)c1	73.5
CC(=O)c1cc(F)c(N2CCN(C(=O)c3cccs3)CC2)cc1C	80
COc1cc(/C=C2/SC(=S)N(C)C2=O)ccc1OCCOc1ccc(Br)cc1	2.3
C=CCNC(=O)Nc1ccc2nccnc2c1	8.7
Cc1ccc(-c2nc3ccccc3[nH]2)s1	0.7
Cc1ccc(-c2[nH]n3c(=O)cc(-c4ccccc4)nc3c2C)cc1	15.2
O=C(Nc1cccc(-c2nc3cc(Cl)ccc3o2)c1)c1ccc2c(c1)OCCO2	105
Cc1cc(C=C2C(=O)c3ccccc3C2=O)c(C)n1-c1cccc(Cl)c1	180
O=C(c1cccnc1)N(Cc1ccccc1)Cc1ccccc1	6
CC(C)COc1ccc(C(=O)Nc2ccc(Cl)cc2)cc1	13.1
CN1C(=O)/C(=C\c2cn(CCOc3ccc(Br)cc3)c3ccccc23)SC1=S	3.5
O=c1c2c(nc3cc(-c4ccccc4)[nH]n13)CCS2	-12.6
CN(C1CCS(=O)(=O)C1)S(=O)C12CC3CC(CC(C3)C1)C2 (stereo not drawn)	-4.8
Cc1cccc(-c2noc(-c3ccc(Br)cc3)n2)c1	-1.7

SMILES	displacement [%]
Cc1cccc(C(=O)Nc2ccc3oc(-c4ccc(N(C)C)cc4)nc3c2)c1	35.7
Cc1ccc([N+](=O)[O-])cc1S(=O)(=O)N1CCOCC1	5.1
Cc1ccc(C)c(NC(=O)C2C3C4CCC(C4)C23)c1 (stereo not drawn)	-7.2
CCOC(=O)C1=CN(c2ccc(OCC)cc2)C=C(C(=O)OCC)C1c1ccccc1F	-12.6
O=C1c2ccccc2-c2onc3ccc(N4CCCCC4)c1c23	145
O=C(/C=C/Nc1ccccn1)c1ccc(Br)cc1	3
O=C1OC(c2ccccc2F)=N/C1=C\c1ccccc1[N+](=O)[O-]	4.1
Cc1ccc(OCCCN2CCN(C)CC2)c(C(C)(C)C)c1	-8
COc1ccc(Br)cc1/C=C\C(=O)Nc1ccc([N+](=O)[O-])cc1OC	4.8
COCCNC(=O)c1nn2c(C(F)(F)F)cc(-c3ccc(OC)cc3)nc2c1Cl	-2.4
CN(c1ccccc1)c1ccc(C=C2C(=O)NC(=O)NC2=O)cc1	19.6
C=C(C)CSc1nnc2n(-c3ccc(OC)cc3)c(=O)c3c4c(sc3n12)CCCC4	3
CCC1=NN2C(=N)/C(=C/c3ccc(-c4ccc(C(=O)O)cc4)o3)C(=O)N=C2S1	44.1
CCCCOC(=O)c1ccc(NC(=O)COc2ccc3c(C)cc(=O)oc3c2)cc1	28.5
COc1ccc(Br)cc1C(=O)Nc1cccc(-c2nc3cc(C)ccc3o2)c1C	20.2
Cn1c(CNc2ccc(O)cc2)nc2ccccc21	76.7
